Source: PubChem BioAssay
GPR151 ag: activates the human receptor GPR151 | Q8TDV0 | PathHunter beta-arrestin GPR151 cells, luminescence | activation, % at 11.2 µM | 1% of 650,000 active | AID 1508602; in the data active means activation above about 4.9%;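 further: 0% = median of compound wells and 100% = cells with positive control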
FBW7 activator: activators of human E3 ligase FBW7. Q969H0. AlphaScreen FBW7–phospho-cyclin E peptide binding, activator screen. normalized activity (activation), % at 26.1 µM. 0.13% of 650,000 active; in the data active means normalized activity above about 1.9%;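 further: purified mutant Fbw7 with reduced substrate affinity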
Target sequence (Q969H0 whole entry, looked up): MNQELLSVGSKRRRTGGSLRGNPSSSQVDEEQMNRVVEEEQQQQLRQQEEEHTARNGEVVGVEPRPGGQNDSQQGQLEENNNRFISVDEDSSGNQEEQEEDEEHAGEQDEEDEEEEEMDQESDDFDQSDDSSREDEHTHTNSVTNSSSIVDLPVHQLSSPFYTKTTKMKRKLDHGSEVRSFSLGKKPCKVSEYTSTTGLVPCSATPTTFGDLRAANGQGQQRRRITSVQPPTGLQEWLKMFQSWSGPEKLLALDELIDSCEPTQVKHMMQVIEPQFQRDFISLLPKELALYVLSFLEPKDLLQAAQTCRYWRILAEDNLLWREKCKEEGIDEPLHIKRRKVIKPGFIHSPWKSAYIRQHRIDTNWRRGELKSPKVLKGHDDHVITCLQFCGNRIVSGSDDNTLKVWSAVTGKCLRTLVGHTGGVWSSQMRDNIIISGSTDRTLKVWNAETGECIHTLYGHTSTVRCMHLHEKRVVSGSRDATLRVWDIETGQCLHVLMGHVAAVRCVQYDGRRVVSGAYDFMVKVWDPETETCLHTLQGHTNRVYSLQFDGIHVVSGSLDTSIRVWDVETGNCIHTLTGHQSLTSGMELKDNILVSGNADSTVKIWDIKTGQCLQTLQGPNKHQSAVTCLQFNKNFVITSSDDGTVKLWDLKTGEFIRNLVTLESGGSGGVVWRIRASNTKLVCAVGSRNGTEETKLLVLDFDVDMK
TEAD-YAP block: TEAD-YAP interaction inhibition; HEK-TIYL cells, TEAD-Gal4/YAP UAS-luciferase luminescence; inhibition, % at 9.12 µM; 1.4% of 640,000 active; AID 1259422; in the data active means inhibition above about 32%;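 further: 0% = median of test compound wells and 100% = reference inhibitor wells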
MITF inh: blocks human microphthalmia-associated transcription factor. AlphaScreen MITF homodimerization, bead proximity signal. inhibition, % at 2.6 µM. 0.91% of 650,000 active; in the data active means inhibition above about 50%;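 further: 0% = vehicle wells with protein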
Numbers without * were called inactive. Hits are enriched below; roughly 3.4% of the tested compounds scored in any of these assays.

SMILES | GPR151 ag | FBW7 activator | TEAD-YAP block | MITF inh
C=C(C)CNc1nc2nonc2nc1NC1CC1 | 1 | 0 | -5 | -3
Cc1cccc2c1CC(C)(C)NC2=S | -1 | 0 | 4 | 5
N#Cc1c(NC(=O)c2ccccc2I)sc2c1CCCC2 | 1 | 0 | 49* | 9
O=C(CSc1nc(=O)[nH]c2c1CCC2)c1ccc(F)cc1 | -1 | 0 | 1 | 22
COc1ccc(-n2cc(-c3ccccc3)[n+]3c2SCC3)cc1 | 0 | 0 | 59* | 0
CC(=O)Nc1ccc(-n2c(C)cc(C=C3C(=O)c4ccccc4C3=O)c2C)cc1 | -2 | 0 | 83* | 6
c1cc(Cn2cncn2)cc(Nc2nccc(-c3cncc(N4CCOCC4)c3)n2)c1 | 0 | 1 | 92* | 14
Cc1nnc(SC(=O)N2c3ccccc3Sc3ccccc32)s1 | 0 | 0 | 61* | 7
CCC(O)CNC(=O)c1cccc(OC2CCN(S(=O)(=O)N(C)C)CC2)c1 (centres undefined) | 0 | 0 | 2 | 10
CC(=O)/C=C/c1ccc(OCc2ccccc2)cc1 | -5 | 0 | 44* | 8
CC(=O)c1c(C)nn(CC(O)COc2ccc(C(=O)c3ccc(Cl)cc3)cc2)c1C (centres undefined) | 1 | 0 | 40* | -23
CCN1C(=O)/C(=C/c2cc3c(cc2Cl)OCO3)NC1=S | 0 | 0 | -2 | 6
O=C1NC(=S)N(c2ccccc2F)C(=O)/C1=C\N1CCOCC1 | 1 | 0 | -10 | -12
Cc1cccc(/C=N/NC(=O)c2ccccn2)c1O | -6 | -2 | 55* | 13
Cc1cc2c(cc3c(=O)n(CC(=O)O)nc(C)n32)s1 | 2 | 0 | 2 | 14
Cc1nn(C)c(C)c1-c1cccc(C(=O)Nc2ccc(N3CCOCC3)cc2)n1 | 0 | 0 | 45* | -7
COc1ccccc1N1CCN(c2c(-c3ccc(C)cc3)c(=O)c2=O)CC1 | 4 | 0 | 71* | -3
CCOC(=O)c1ccc(NC(=O)CN2C(=O)CC(C)(C)S(=O)(=O)c3ccccc32)cc1 | -1 | 5.2* | 22 | 5
O=C1OC(c2ccc(Br)o2)=N/C1=C\c1ccccc1F | -1 | 1 | 0 | 15
c1ccc(-c2cc(NCc3ccco3)nc(-c3ccccn3)n2)nc1 | 1 | -1 | 59* | 111*
O=C(C1CN(CCOc2ccc(F)cc2)CCN1)N1CCOCC1 (centres undefined) | 1 | 0 | -4 | 8
Cc1nc2cc(NC(=O)c3ccc4c(c3)OCCO4)ccc2s1 | -7 | 0 | 61* | 7
O=C(CSc1nccc(=O)[nH]1)c1ccc(O)c(O)c1 | -2 | 0 | 2 | 55*
Cc1nc(C)n(-c2ccc(Nc3cc(-c4cnn(C)c4)ccn3)cc2)n1 | -1 | 1 | 20 | 8
Nc1cccc2c1C(=O)N(c1ccc3ccccc3c1)C2=O | 0 | 2.4* | -54 | 1
SMILES | GPR151 ag | FBW7 activator | TEAD-YAP block | MITF inh
CCN(CC)S(=O)(=O)c1ccc(N/N=C/c2ccc(O)cc2O)nc1 | 0 | 0 | 59* | 41
CCCN(CCC)C1=CC(=O)C(C)=CC1=O | -2 | 0 | 2 | 65*
COc1ccc(NC(=O)c2ccc(COc3ccc(C)cc3)cc2)cc1 | 1 | 0 | -7 | 2
COc1ccc(Cc2nnc(SCC(=O)Nc3nc(C)cs3)n2C)cc1 | 2 | 0 | 1 | 1
C=CCc1cc(Cl)ccc1OCCNCCCOC | 0 | 0 | 10 | 25
O=C(NNc1ccc([N+](=O)[O-])cc1[N+](=O)[O-])c1ccccc1 | 0 | 0 | 73* | 14
Cc1nn(C2CCS(=O)(=O)C2)c(Cl)c1/C=C/c1nc2ccccc2s1 (centres undefined) | -5 | 0 | 95* | -11
CC1=NC(Nc2nc(C)c3cc(C)ccc3n2)=NC(C)(C)C1 | -1 | 1 | 37* | -8
COc1ccccc1C(=O)Nc1nc2ccc(C)cc2s1 | -1 | 0 | -38 | -4
CC1CCc2c(sc(NC(=S)NC(=O)c3ccccc3Cl)c2C(N)=O)C1 (centres undefined) | 0 | 0 | 3 | -5
CN(C)c1ccc(-c2nccnc2NS(=O)(=O)c2ccc(Cl)cc2)cc1 | 1 | -1 | 1 | -10
CC(=O)NS(=O)(=O)c1ccc(NC(=O)c2c(-c3ccccc3Cl)noc2C)cc1 | 1 | 1.9* | -10 | 13
C=C(C)Cn1c(SCC(=O)NC2CCCC2)nc2sc3c(c2c1=O)CCCC3 | 0 | 0 | 1 | -11
O=C1c2ccccc2C(=O)c2c1ccc(C(=O)OCC(=O)N1CCOCC1)c2[N+](=O)[O-] | -1 | 0 | 2 | 58*
Cc1ncn(-c2ccc(Nc3ncc4cccc(-c5ccc(F)cc5)c4n3)cc2)n1 | 1 | 0 | 18 | 5
O=C1CCCN1CCCNc1nc(Nc2ccc(C(F)(F)F)cc2)nc2c1ncn2-c1ccsc1 | 0 | 0 | 12 | 5
CC(C)CNS(=O)(=O)c1ccc(Br)c(C(=O)O)c1 | -1 | 0 | -3 | 0
CCOC(=O)c1c2c(n(C)c1CN(C)C)C(=O)C(=O)c1ccc(Br)cc1-2 | -2 | 0 | 96* | 8
CCOC(=O)c1sc(NC(=O)c2cc([N+](=O)[O-])ccc2Sc2nnnn2C)cc1C | 0 | 0 | 8 | 13
Nc1ccc2oc(-c3ccc(Cl)c(Cl)c3)nc2c1 | -4 | 0 | -3 | -8
CCCC1(C(=O)OCC)NC(c2cccs2)C2C(=O)N(c3ccccc3)C(=O)C21 (centres undefined) | 4 | 0 | -2 | -4
O=C(Nc1ccc(Br)cc1)c1cccc(N2C(=O)c3ccccc3C2=O)c1 | 0 | 0 | -25 | 1
Oc1ccc2ccccc2c1/C=N/c1ccccn1 | 0 | 0 | 1 | 1
CCCOC(=O)c1cccc(NC(=O)c2ccc(C(=O)C(=O)c3ccccc3)cc2)c1 | 2 | 0 | -1 | -7
COc1ccc(CCNc2nc(-c3c(C)noc3C)ncc2C)cc1 | 1 | 0 | 41* | -4
SMILES | GPR151 ag | FBW7 activator | TEAD-YAP block | MITF inh
O=C(CSc1ccccc1)N1CCOc2ccc(-c3ccncc3)cc21 | -1 | 0 | 34* | 11
CCOC(=O)C1=C(C)NC(SC)=C(C#N)C1c1ccccc1 (centres undefined) | -1 | 0 | 47* | 5
O=C(CN1CCOCC1)Nc1ccc(OCc2ccccc2)cc1 | 0 | 0 | 33* | -5
COc1cc(/C=N/NC(=O)COc2ccc(C)cc2)cc(I)c1O | 1 | 0 | -7 | -4
COC(=O)c1cc2c(cc1NC(=O)c1cccc3c1SCCC3=O)OCO2 | 0 | 0 | 51* | -1
CCCc1ccc(OCC(=O)Nc2nccs2)cc1 | -4 | 0 | 81* | 0
